Source: PubChem BioAssay (Tox21)
“And” between values parts separate entries of the source, which are not always exact repeats. Identical values can stand only once. Results filed as inconclusive are left out. Entries that show only a call come without a potency. The source made the active and inactive calls. Unless noted, the call rests on the fitted dose curve.

Experiment: qHTS assay for small molecule agonists of the antioxidant response element (ARE) signaling pathway (AID 743202; active means well fitted activation curve with a large enough effect in the signal ratio in the repeat runs, not every such curve was filed as active; the % refers to the signal ratio)
Settings: HepG2 ARE-bla reporter, beta-lactamase FRET, 16 h; series mostly up to 73.3 µM
Summary of the method: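 ARE-bla HepG2 cells (beta-lactamase reporter under the antioxidant response element), plated 5 hours, then exposed to compounds 16 hours at 37 C. LiveBLAzer B/G FRET substrate added for 2 hours at room temperature; fluorescence intensity read.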
Potency means the concentration at half of the fitted maximal effect.

Structure (SMILES)	Potency
CCOP(=O)(OCC)SCCSCC	inactive
CCCCCCCCCCOC(=O)c1ccccc1C(=O)OCCCCCCCCCC	inactive
Cc1cc(=O)[nH]o1	inactive
C=CC(C)=O	inactive
S=C=NCc1ccccc1	24.6 µM (active)
C=CC(=O)OC(C)(C)C	inactive
COc1c(C(C)(C)C)cc([N+](=O)[O-])c(C)c1[N+](=O)[O-]	inactive
Clc1ccc(C2(Cn3cncn3)CC(Br)CO2)c(Cl)c1 (stereo not drawn)	inactive
O=C(NCc1cccnc1)Nc1ccc([N+](=O)[O-])cc1	inactive
CCn1cc[n+](C)c1	inactive
O=C(CBr)OCc1ccccc1	inactive
COP(=O)(OC)O/C(=C/Cl)c1cc(Cl)c(Cl)cc1Cl	5.75 µM (active)
N#Cc1ccc(Cl)cc1	inactive
ClCCCCBr	inactive
CCOP(=S)(OCC)Oc1cc(Cl)c(Br)cc1Cl	inactive
O=C(O)C(F)(F)C(F)(F)C(F)(F)C(F)(F)C(F)(F)C(F)(F)C(F)(F)C(F)(F)C(F)(F)F	24.3 µM (active)
O=C(O)CC(Cl)C(=O)O (stereo not drawn)	2.76 µM (active)
CCCN(CCC)c1c([N+](=O)[O-])cc(S(C)(=O)=O)cc1[N+](=O)[O-]	inactive

Experiment: qHTS assay for small molecule agonists of the antioxidant response element (ARE) signaling pathway - cell viability counter screen (AID 743203); further: nearly all actives have a fitted effect of over 55% in size
Settings: ARE-bla HepG2 viability, CellTiter-Glo luminescence, 16 h; series mostly up to 73.3 µM
Summary of the method: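 Cells (ARE-bla HepG2, 2,000/well) receive DMSO-dissolved compounds after a 5 hrs rest. Plates incubate 16 hrs at 37C/5% CO2. CellTiter-Glo luminescence is then recorded after 30 min at room temperature.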

Structure (SMILES)	Potency
CCOP(=O)(OCC)SCCSCC	inactive
CCCCCCCCCCOC(=O)c1ccccc1C(=O)OCCCCCCCCCC	inactive
CCC(COC(=O)c1cc(OC)c(OC)c(OC)c1)(c1ccccc1)N(C)C (stereo not drawn)	inactive
Cc1cc(=O)[nH]o1	inactive
C=CC(C)=O	inactive
O=C1C(=O)c2cccc3cccc1c23	inactive
Clc1cc(C(Cl)(Cl)Cl)cnc1Cl	61.1 µM (active)
CCOP(=O)(OCC)O/C(=C/Cl)c1ccc(Cl)cc1Cl	inactive
BrCCCCBr	inactive
C=CC(=O)OC(C)(C)C	inactive
COc1c(C(C)(C)C)cc([N+](=O)[O-])c(C)c1[N+](=O)[O-]	inactive
Clc1ccc(C2(Cn3cncn3)CC(Br)CO2)c(Cl)c1 (stereo not drawn)	inactive
O=C(NCc1cccnc1)Nc1ccc([N+](=O)[O-])cc1	inactive
CCn1cc[n+](C)c1	inactive
CCOP(=S)(Oc1ccc([N+](=O)[O-])cc1)c1ccccc1 (stereo not drawn)	inactive
Cl/C=C\C[N+]12CN3CN(CN(C3)C1)C2	inactive
Cc1c(F)c(F)c(COC(=O)C2C(/C=C(\Cl)C(F)(F)F)C2(C)C)c(F)c1F (stereo not drawn)	inactive
O=C(CBr)OCc1ccccc1	inactive
O=C(OC1CCCCC1)c1ccccc1C(=O)OC1CCCCC1	inactive
COP(=O)(OC)O/C(=C/Cl)c1cc(Cl)c(Cl)cc1Cl	inactive
N#Cc1ccc(Cl)cc1	inactive
ClCCCCBr	inactive
CCOP(=S)(OCC)Oc1cc(Cl)c(Br)cc1Cl	inactive
O=C(O)C(F)(F)C(F)(F)C(F)(F)C(F)(F)C(F)(F)C(F)(F)C(F)(F)C(F)(F)C(F)(F)F	inactive
C(=NC1CCCCC1)=NC1CCCCC1	3.08 µM (active) and 3.06 µM (active)
COc1nn(CSP(=S)(OC)OC)c(=O)s1	inactive
CCOP(=S)(OCC)Oc1nc(Cl)c(Cl)cc1Cl	inactive
NC(=O)C(Cl)(Cl)Cl	inactive
COP(=S)(Oc1cc(Cl)c(Br)cc1Cl)c1ccccc1 (stereo not drawn)	48.6 µM (active)
CCCN(CCC)c1c([N+](=O)[O-])cc(S(C)(=O)=O)cc1[N+](=O)[O-]	inactive
